Beta apoptosis: blocks beta cell apoptosis. INS-1E cytokine-induced death, ATP luminescence, 48 h; percent of positive-control rescue, neutral wells zero. 300,000 tested, 0.8% active. protection from apoptosis, % (test concentration not listed). AID 435005;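 active means Every replicate reaches about 75%, or at least half do and their mean reaches it too, limit read from the data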;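 further: 0% = cytokine-treated negative control wells and 100% = positive control rescue; higher means more ATP so stronger rescue from cytokine killing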
MPTP inh: permeability transition pore inhibition. 360,000 tested, 1.4% active. isolated mouse mitochondria, Ca2+ swelling absorbance, 30 min. inhibition, % at 10 µM;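 active means inhibition of 50% or more, scaled per plate between neutral and stimulator controls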;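 further: 0% = DMSO wells given calcium and 100% = 1 mM EGTA wells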
NR3A LBD binder: NR3A (human) ligand-binding domain modulation | 340,000 tested, 2.5% active | Tm shift relative to glycine control, % at 25 µM | NR3A LBD differential scanning fluorimetry, Tm shift; 0% = protein alone, 100% = glycine-bound protein;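 active means melting temperature shift of at least 10% of the positive control shift, at one fixed dose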
Gli-Sufu antag: antagonists of Gli-Sufu signaling. AID 588413. inhibition, % at 5 µM. Sufu-KO-LIGHT fibroblasts, Gli luciferase reporter luminescence. 340,000 tested, 0.74% active;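 active means inhibition above about 55%, limit read from the data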;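 further: 0% = DMSO-treated cells and 100% = wells with medium but no cells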
Mdm2 MdmX PPI: human Mdm2/MdmX binding inhibition; O15151+Q00987; SaOS-2 split-luciferase Mdm2/MdmX complementation, luminescence; inhibition, % at 8 µM; 330,000 tested, 3% active; AID 485346;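 active means inhibition of at least 50% at 8 µM in the primary screen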
Target sequence (O15151 whole entry, looked up): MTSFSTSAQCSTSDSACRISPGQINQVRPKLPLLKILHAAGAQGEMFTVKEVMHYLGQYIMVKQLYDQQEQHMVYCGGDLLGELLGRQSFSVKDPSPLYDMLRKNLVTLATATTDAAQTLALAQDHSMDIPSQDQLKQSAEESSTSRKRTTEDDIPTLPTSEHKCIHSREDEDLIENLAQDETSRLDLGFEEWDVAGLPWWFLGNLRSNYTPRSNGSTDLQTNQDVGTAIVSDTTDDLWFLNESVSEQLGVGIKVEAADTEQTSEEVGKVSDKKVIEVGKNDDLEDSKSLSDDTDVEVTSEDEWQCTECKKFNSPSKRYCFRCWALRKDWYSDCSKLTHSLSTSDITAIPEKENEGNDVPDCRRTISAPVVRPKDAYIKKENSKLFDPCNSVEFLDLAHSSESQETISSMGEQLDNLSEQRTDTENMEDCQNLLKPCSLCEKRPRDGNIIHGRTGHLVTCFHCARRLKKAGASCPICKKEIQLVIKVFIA
Target sequence (Q00987 whole entry, looked up): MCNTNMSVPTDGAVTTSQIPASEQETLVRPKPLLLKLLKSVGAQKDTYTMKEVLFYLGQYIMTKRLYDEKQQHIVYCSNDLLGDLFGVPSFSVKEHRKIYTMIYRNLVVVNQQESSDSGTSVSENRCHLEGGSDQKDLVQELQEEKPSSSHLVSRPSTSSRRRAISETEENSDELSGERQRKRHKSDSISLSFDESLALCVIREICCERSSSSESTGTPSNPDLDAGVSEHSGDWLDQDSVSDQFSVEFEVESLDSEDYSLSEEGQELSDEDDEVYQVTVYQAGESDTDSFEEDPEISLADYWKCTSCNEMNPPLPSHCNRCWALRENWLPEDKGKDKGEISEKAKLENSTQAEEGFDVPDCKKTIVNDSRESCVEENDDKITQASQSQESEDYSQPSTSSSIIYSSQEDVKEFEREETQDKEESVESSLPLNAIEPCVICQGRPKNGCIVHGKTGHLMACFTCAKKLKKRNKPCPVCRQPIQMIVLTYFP
CSC inhib: cancer stem cell inhibition; cancer stem cell-like cells viability, luminescence; inhibition, % at 7.5 µM; 300,000 tested, 1.1% active; AID 2717; in the data active means inhibition above about 75%; tested in HMLE shEcad cells
* marks the source's active call; other numbers are inactive results; · = no result given. Shown are actives, neighbours in structure and some others; about 6.6% of the full set was active somewhere.

SMILES	Beta apoptosis	MPTP inh	NR3A LBD binder	Gli-Sufu antag	Mdm2 MdmX PPI	CSC inhib
CCOC(=O)Nc1ccc2nc(N3CCCCCC3)sc2c1	37	0	21*	-81	4	59
COc1cc(-c2nc3c4ccccc4nc(=S)n3[nH]2)cc(OC)c1OC	23	8	-7	15	0	-20
CSc1c(SCc2ccccc2)cnn(-c2ccccc2)c1=O	-4	-1	4	-1	-5	79*
Cc1cnc(C(=O)OCC(=O)Nc2cc(Cl)ccc2C#N)cn1	-1	-1	3	5	3	·
CCN(CC)C(=O)[C@H]1C[C@H](CC(=O)NC(C)(C)C)C(=O)N2CCc3c([nH]c4ccc(Cl)cc34)[C@]12C	·	1	0	5	13	·
CCN1C(=O)c2cccc3c(S(=O)(=O)Nc4ccc(OC)cc4OC)ccc1c23	19	2	-5	15	26	9
CC1CCN(CCCCOc2ccc([N+](=O)[O-])cc2)CC1	2	11	-1	10	-1	33
COc1ccc(OC)c(-c2csc(NC(=O)COC(=O)c3ccc(NC(=O)CC#N)cc3)n2)c1	-4	-1	13*	-8	22	-8
O=C(Nn1c(O)c(C=C2N=c3ccccc3=N2)sc1=S)c1ccc(Cl)cc1	4	1	32*	4	-4	-11
O=C1OCC/C1=C1/NCCNC1=O	·	0	·	·	·	·
CCn1c(O)c(N=NC(=O)CNC(=O)Cc2ccccc2)c2ccccc21	-3	0	1	-50	-2	12
O=C(O)c1cccc(NC(=O)c2cn(-c3ccccc3)nc2-c2ccncc2)c1	0	·	0	-8	23	-11
O=C(COc1ncnc2ccccc12)Nc1cc([N+](=O)[O-])ccc1Cl	-3	1	2	-5	-3	16
CCCOc1ccc2c3c(c(=O)oc2c1OCCC)CCCC3	100*	2	4	4	-1	·
O=C(Nn1cnnc1)c1ccc(Cl)cc1	-4	1	-1	3	2	1
O=C(Nn1c(O)c(C=C2N=c3ccccc3=N2)sc1=S)c1cccc(Cl)c1	3	1	29*	-13	19	-9
Cc1cccn2c(=O)c(C(=O)NC3CCCCC3C)c(O)nc12 (stereo unspecified)	·	2	-1	-5	34	-3
CC1CCCN(C(=O)c2ccc3c(=O)n(C4CCCC4)c(=S)[nH]c3c2)C1 (stereo unspecified)	-3	19	-4	46	14	30
COc1ccc(-c2cccc([C@H]3[C@@H]4C=CCC[C@@]4(C)C(=O)N3Cc3ccccc3)c2)cc1	-18	0	0	6	22	82*
COCCCNC(=O)c1ccccc1SC	-5	-1	13*	-2	-12	-22
COC(=O)c1cc(S(=O)(=O)N2CCOCC2)c(Cl)cc1N1CCOCC1	-3	2	0	1	26	-9
COc1ccc(Nc2nc3ccccc3nc2NS(=O)(=O)c2cccs2)c(OC)c1	18	37	-4	18	20	28
O=C(Nc1ccc(Oc2ccc3c(c2)C(=O)N(c2ccc(O)cc2)C3=O)cc1)c1cccs1	3	5	16*	-22	33	-8
C/C(=N\NC(=O)CCc1c[nH]c2ccccc12)c1ccc([N+](=O)[O-])cc1	4	1	22*	16	20	5
Cc1cc(NS(=O)(=O)c2ccc(NC(=O)/C=C/c3cccc(Cl)c3)cc2)no1	3	-3	16*	-1	-45	-5
SMILES	Beta apoptosis	MPTP inh	NR3A LBD binder	Gli-Sufu antag	Mdm2 MdmX PPI	CSC inhib
CNc1ccccc1C(C)(C)c1cc(-c2cc(C)cc(C)c2)no1	3	5	2	0	8	97*
O=C(CSc1nn(-c2ccccc2)c(=S)s1)Nn1cnnc1	-5	1	2	0	-7	18
O=C1/C(=C\c2ccc(O)c(O)c2)C(c2ccccc2)=NN1c1ccccc1	·	38	12*	26	·	·
COc1ccc(C(=O)Nc2ccc3nc(N4CCN(C)CC4)cc(C)c3c2)c(OC)c1	-1	-1	-2	12	37	3
Cc1ccc(S(=O)(=O)N(C)C)cc1NC(=O)Nc1ccccc1F	-9	6	1	6	13	-11
CC1CN(C(=O)COC(=O)Cc2c(Cl)cccc2Cl)CC(C)O1 (stereo unspecified)	-1	-2	-7	-6	8	-16
CCOCCCNC(=O)C(NC(=O)c1ccc(NC(C)=O)cc1)c1ccc(Cl)cc1 (stereo unspecified)	-8	3	5	4	-38	-13
Cc1cccc(Nc2ccccc2C(=O)O)c1C	·	-1	14*	5	19	·
Cc1ccc(C(OC(=O)c2ccco2)C(=O)NC(C)(C)C)cc1 (stereo unspecified)	4	1	-1	1	-16	-6
CCN1CCN(C(=O)/C=C/c2ccc(C(C)C)cc2)CC1	-2	0	-3	6	9	26
O=C(Nc1c(F)cc(F)cc1Br)c1cc(-c2ccccc2)on1	-12	1	0	-2	-14	13
N#Cc1c(N2CCCC2)nc(N)c2c(N)nc(N3CCCC3)cc12	80*	-7	-12	-42	22	·
Cc1cccc(Nc2nc(N)c([N+](=O)[O-])c(N3CC(C)OC(C)C3)n2)c1 (stereo unspecified)	12	0	-3	3	9	7
O=C(Nc1ccc(Br)c2ccccc12)c1ccc2ccccc2c1O	50	39	19*	39	·	108*
Cc1csc(NC(=O)C(C)N2C(=O)c3ccccc3S2(=O)=O)n1 (stereo unspecified)	-8	-1	1	-10	1	-6
CNc1nnc(Sc2ncccc2[N+](=O)[O-])s1	-4	5	2	5	-6	5
COc1ccccc1Cc1c(C2CCCCC2)nc2ccc(Cl)cn12	·	-2	·	·	·	·
COc1ccc(NS(=O)(=O)c2cc(-c3cnc(C4CC4)o3)ccc2C)cc1	17	0	-10	-9	44	80*
O=C(/C(=N/N=C/c1ccc(O)c(O)c1)c1ccccc1)c1ccccc1	-5	47	21*	1	-5	53
CCC(C)n1c(SCC(=O)N(CC)c2c(N)n(Cc3ccccc3)c(=O)[nH]c2=O)nc2ccccc2c1=O (stereo unspecified)	·	1	0	5	·	·
CCOC(=O)c1ccc(NC(=O)COc2ccc(-n3cnnn3)cc2)cc1	-4	4	31*	-11	-23	5
CC(=O)N1CCN(C(=O)COC(=O)/C=C/c2ccc(C(F)(F)F)cc2)CC1	-1	-1	3	-12	1	1
Oc1ccc(/C=N/N=C/c2ccc(O)c(O)c2)cc1O	-1	0	28*	3	-5	41
CS(=O)(=O)c1ccc(C(=O)Nc2nc(-c3ccco3)c(-c3ccco3)s2)cc1	·	2	19*	-15	14	·
